Measurements from PubChem BioAssay AID1117270 (Broad Institute, 2014).
Measured potencies and affinities stand elsewhere. The source made the active and inactive calls.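 Rule for the calls: active = compounds with a valid dose curve toward the stimulated control whose half-maximal dose is at most twice the top dose; inconclusive = curve fit judged invalid or of poor quality; inactive = the rest.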

Assay: SELE mRNA upregulation in endothelial cells – cell-based, HUVEC, RT-qPCR, dry powder, orthogonal assay for E-selectin inducer project, confirmation (AID 1117270)
Conditions: 7 h; at 38 µM unless noted

Max activity, inactive:
COc1ccc(Nc2ccccc2N)cc1 12.2%
Cc1cc2ccccc2n1CCNC(=O)COc1ccc2ccccc2c1 9.31% [at 10 µM]
CCc1cccc2c1NC1(CCCC1)CC2C (centres undefined) 7.51% [at 5 µM]
Cc1ccc(CSc2nc3[nH]ncc3c(=O)[nH]2)cc1 8.8% [at 0.0001 µM]
O=C(O)C1CCN(c2nc(-c3ccccc3)c3cc(Br)ccc3n2)CC1 -4.71% [at 0.038 µM]
Cc1cc2cc(CNC(=O)Nc3ccc(Cl)c(Cl)c3)ccc2n1C -8.31%
CNc1ccccc1C(C)(C)c1cc(-c2cccc(OC)c2)no1 -5.8% [at 0.0001 µM]
Cc1cc2cc(CNC(=O)Nc3cccc(Cl)c3)ccc2n1C 7.76% [at 1.2 µM]
COc1cc(CC2C(=O)Nc3ccccc32)cc(C)c1O (centres undefined) 8.57% [at 0.038 µM]
Cc1cc(C)c(S(=O)(=O)NCCn2c(C)cc3ccccc32)c(C)c1 -91.1%
OCc1ccc(-c2nn(Cc3ccccc3)c3ccccc23)o1 6.5% [at 2.6 µM]
Cc1ccc(S(=O)(=O)NCc2ccc3c(c2)cc(C)n3C)cc1 4.64%
CCc1ccc(-n2c(=S)sc3c(=O)n(-c4ccccc4C)c(SCC(=O)O)nc32)cc1 9.28% [at 10 µM]
O=C(c1c(F)cccc1F)N(Cc1ccccc1)Cc1ccccc1 -17.4% [at 0.16 µM]
